Results filed as inconclusive are left out. The source made the active and inactive calls. Unless noted, the call rests on the fitted dose curve; in most records, active means well fitted curve in the direction sought with a large enough effect; inconclusive means small, poorly fitted or top-dose-only effect, or another doubt; inactive means no such curve, though single readings can be large; an effect the other way counts as inactive or inconclusive.
How the values were obtained:
[1] = qHTS Assay for Identification of Small Molecule Inducers of Hypoxia Response (AID 2120; active means well fitted curve in the direction sought with a large enough effect in the signal ratio, with a control signal flat, not every such curve was filed as active; the % refers to the signal ratio)
Summary of the method: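 HRE-bla ME-180, 2500 cells/well, 0.5% dialyzed FBS medium; cpd titration, 17 h 37 degrees C; CCF4 2.5 h RT; Ex 405, Em 460/530 ratio -> %Activity, AC50.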

[2] = molecular target: DNA repair nuclease/redox regulator APEX1 (Homo sapiens) (UniProt P27695); assay: qHTS Validation Assay for Inhibitors of the Human Apurinic/apyrimidinic Endonuclease 1 (APE1) (AID 1705;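 further: TAMRA fluorescence gain over two minutes as APE1 cuts a quenched THF abasic duplex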)
Summary of the method: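 Activity read as rising fluorescence (598 nm emission, 525 nm excitation) from incision of a TAMRA/BHQ-2 duplex carrying a THF abasic site (50 nM). Compound and enzyme sat 15 min at RT before substrate start; signal change between first and third 60-s reads.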

[3] = molecular target: Endonuclease 4 (Escherichia coli (strain K12)) (UniProt P0A6C1); assay: Counterscreen for APE1 Inhibitors: qHTS Validation Assay for Inhibitors of Endonuclease IV (AID 1708)
Summary of the method: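 Measured as reaction progress, the fluorescence gain between first and third kinetic reads after adding 50 nM TAMRA/BHQ-2 THF duplex to 2 nM enzyme preincubated 15 min with compound; 2 mM MgCl2, pH 7.5.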

[4] = molecular target: ATP-dependent DNA helicase Q1 (Homo sapiens) (UniProt P46063); assay: qHTS Validation Assay for Inhibitors of RecQ-Like Dna Helicase 1 (RECQ1) (AID 2353)
Summary of the method: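 RECQ1T1 50 nM; forked duplex (20 bp + 30-nt ss tails) 200 nM, ATP 2 mM final; pH 8.0, 2 mM MgCl2, 2.5 ug/ml poly(dI-dC); 15 min compound preincubation; discontinuous kinetic read over 2 h at RT.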

[5] = molecular target: RecQ-like DNA helicase BLM (Homo sapiens) (UniProt P54132); assay: qHTS Validation Assay for Inhibitors of Bloom's syndrome helicase (BLM) (AID 2364)
Summary of the method: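 BLM 50 nM in 25 mM Tris-HCl pH 8.0, 5 mM NaCl, 2 mM MgCl2, 1 mM DTT, 0.01% Tween-20, 2.5 ug/ml poly(dI-dC); 15 min cpd preinc, RT. Start: 200 nM forked DNA + 2 mM ATP (final). TAMRA read, 2 reads 2 h apart.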

[6] = molecular target: Ubiquitin carboxyl-terminal hydrolase 2 (Homo sapiens) (UniProt O75604); assay: qHTS Validation Assay for Inhibitors of Ubiquitin-specific Protease USP2a Using CHOP2 as the Reporter (AID 463106)
Summary of the method: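 Inhibition is expressed relative to NEM as the full-inhibition control, with concentration-response curves classed by fit quality, magnitude and activity. Enzyme (USP2 core, 10nM) meets 25nM Ub-CHOP2 after compound preincubation; readings are taken at 60min.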

[7] = molecular target: DNA polymerase III PolC-type (Bacillus subtilis (strain 168)) (UniProt P13267); assay: qHTS Validation Assay for the Inhibitors of DNA Replication in Gram-Positive Bacteria (AID 485295);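 further: reconstituted holoenzyme with PolC plus beta clamp SSB and primase; PicoGreen fluorescence of double-stranded DNA made on primed circular M13 template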
Summary of the method: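 Double-stranded DNA product detected by PicoGreen fluorescence after EDTA quench. Compound incubated with B. subtilis holoenzyme (PolC, beta subunit, SSB, primase) before substrate addition; primed replication of M13Gori with dNTPs and NTPs at room temperature; DMSO defines 0% inhibition.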

[8] = molecular target: Tumor susceptibility gene 101 protein (Homo sapiens) (UniProt Q99816); assay: qHTS Validation Assay for Iinhibitors of HIV-1 Budding by Blocking the Interaction of PTAP/TSG101 (AID 485342; calls by dose curve)
Summary of the method: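 Fluorescence polarization of 50 nM FITC-PTAP peptide bound to 10 uM Tsg101 binding domain was read after 20 min room-temperature incubation with compounds, in 10 mM HEPES pH 7.5, 0.15 M NaCl, 0.01% Tween 20.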

[9] = molecular target: Beta-2 adrenergic receptor (Homo sapiens) (UniProt P07550); assay: qHTS validation assay of beta-arrestin-biased ligands of beta2-adrenergic receptor (AID 485366)
Summary of the method: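 Screening used a titration range of up to 46 microM in a beta-arrestin recruitment Tango luciferase assay. Cells in 1% FBS medium were treated 18 hr at 37 degrees C, and luminescence was normalized to %Activity.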

[10] = molecular target: ATP-dependent 6-phosphofructokinase (Trypanosoma brucei brucei) (UniProt O15648); assay: qHTS Validation Assay to Find Inhibitors of T. brucei phosphofructokinase (AID 485368); details: outcome: dose series up to 57.5 µM
Summary of the method: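 PFK-generated ADP was measured after 45 min at room temperature using ADP-Glo. The reaction contained 0.5 mM F6P and 0.1 mM ATP.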

[11] = molecular target: Thioredoxin reductase 1, cytoplasmic (Rattus norvegicus) (UniProt O89049); assay: qHTS Assay for Substrates of Mammalian Selenoprotein Thioredoxin Reductase 1 (TrxR1) (AID 488772);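 further: a drop in NADPH fluorescence below the no-compound background marks a TrxR1 substrate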
Summary of the method: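 In this dual-purpose format, potential substrates are identified from the first fluorescence read after selenite addition, not from the 8-minute delta. Rat enzyme is preincubated with NADPH and then with compound at ~22 deg C.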

[12] = molecular target: Thioredoxin reductase 1, cytoplasmic (Rattus norvegicus) (UniProt O89049); assay: qHTS Assay for Inhibitors of Mammalian Selenoprotein Thioredoxin Reductase 1 (TrxR1) (AID 488773);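 further: drop in NADPH fluorescence over an 8 min run after selenite addition; nearly all actives have a fitted effect of over 40% in size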
Summary of the method: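 Inhibition is scored from the loss of NADPH fluorescence between first and last reads of an 8-min kinetic run. Selenite (400 uM) was the substrate, added after 15 min compound preincubation at room temperature.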

[13] = molecular target: Flap endonuclease 1 (Homo sapiens) (UniProt P39748); assay: qHTS Validation Assay for the Inhibitors of Human Flap endonuclease 1 (FEN1) (AID 488816)
Summary of the method: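 Steps: add FEN1 (10 nM reagent) or buffer only; pin compounds; hold 15 min at room temperature; start with substrate, 50 nM final; read at 0 and 15 min; correct, normalize and fit a four-parameter Hill curve.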

[14] = qHTS Assay for Modulators of Human Peripheral Myelin Protein 22 (PMP22) Expression/Activity (AID 1967; active means well fitted curve in the direction sought with a large enough effect in the signal ratio; the % refers to the signal ratio)
Summary of the method: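 Readout is the corrected green/red luminescence ratio after 24 h compound exposure, normalised to untreated cells (0%). Engineered MSC80 mouse Schwann cells express green luciferase from the mouse Pmp22 promoter and red luciferase from EF-alpha as internal control.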

[15] = molecular target: Ferritin light chain (Equus caballus) (UniProt P02791); assay: qHTS Validation Assay for Identification of Novel General Anesthetics (AID 2323)
Summary of the method: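 Competitive displacement of the profluorescent anesthetic 1-AMA (50% saturated, PBS) from 10 uM apoferritin, 10 min, room temperature. Activity is normalized 380/535 nm fluorescence; concentration-response fitted with a four-parameter Hill equation.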

[16] = Cytometric Cell-Based qHTS for Inhibitors of the mTORC1 Signaling Pathway in MEF (Tsc2-/-, p53-/-) Cells (AID 2660);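 further: Tsc2 and p53 null MEFs carrying empty vector with compound for 24 h; percent of cells above a phospho-rpS6 to PI ratio cutoff in each well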
Summary of the method: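 Percent of cells positive for normalized phospho-S6 staining is reported, with the cutoff set from rapamycin (7.5 nM) versus DMSO wells. Tsc2-/-, p53-/- MEFs received compound for 24 hrs.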

[17] = High Content Imaging Cell-Based qHTS for Inhibitors of the mTORC1 Signaling Pathway in MEF (Tsc2-/-, p53-/-) Cells (AID 2666); details: at 38.3 µM (top of the series);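 further: percent of cells scored positive for phospho-rpS6 Ser235/236 immunostaining by imaging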
Summary of the method: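 Inhibition of rpS6 phosphorylation is measured by immunofluorescence imaging in empty-vector Tsc2-/-, p53-/- mouse embryonic fibroblasts after 24 hrs compound exposure at 37 degree Celsius. Results are reported as % positive cells per well.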

[18] = High Content Imaging Cell-Based qHTS for Inhibitors of the mTORC1 Signaling Pathway in MEF Cells (AID 2667);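 further: Tsc2-/- p53-/- MEFs stably re-expressing wild-type Tsc2 exposed 24 h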
Summary of the method: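 Fixed-cell imaging of phospho-S6 (Ser235/236, Alexa-488) after 24 hrs of compound treatment at 37 degree Celsius. Signal was normalized to Hoechst, and thresholds from the highest and lowest wells split cells into % active versus % non-active.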

[19] = Cytometry Cell-Based qHTS for Inhibitors of the mTORC1 Signaling Pathway in MEF cells (AID 2668);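 further: Tsc2-/- p53-/- mouse embryonic fibroblasts stably re-expressing wild-type Tsc2; percent cells positive for phospho-rpS6 Ser235/236 relative to propidium iodide stain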
Summary of the method: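 Phospho-rpS6 (Ser235/236) immunofluorescence over PI signal, scored as % positive cells using thresholds from 7.5 nM rapamycin and DMSO wells, after 24 h compound exposure of WT-Tsc2-rescued Tsc2-/-, p53-/- MEFs. PI cell count recorded for viability.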

[20] = Validation screen for small molecules that induce DNA re-replication in MCF 10A normal breast cells (AID 463097); further: nearly all actives have a fitted effect of over 60% in size
Summary of the method: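 Read-out is Hoechst total nuclear intensity by fluorescence scanning imager, flagging increased high-DNA-content nuclei. Compounds were incubated with MCF 10A cells for 48 hr (37 C, 5% CO2) before 40 min staining.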

Measured: outcome

Chain of Thioredoxin reductase 1, cytoplasmic (Rattus norvegicus) (O89049 whole entry, looked up): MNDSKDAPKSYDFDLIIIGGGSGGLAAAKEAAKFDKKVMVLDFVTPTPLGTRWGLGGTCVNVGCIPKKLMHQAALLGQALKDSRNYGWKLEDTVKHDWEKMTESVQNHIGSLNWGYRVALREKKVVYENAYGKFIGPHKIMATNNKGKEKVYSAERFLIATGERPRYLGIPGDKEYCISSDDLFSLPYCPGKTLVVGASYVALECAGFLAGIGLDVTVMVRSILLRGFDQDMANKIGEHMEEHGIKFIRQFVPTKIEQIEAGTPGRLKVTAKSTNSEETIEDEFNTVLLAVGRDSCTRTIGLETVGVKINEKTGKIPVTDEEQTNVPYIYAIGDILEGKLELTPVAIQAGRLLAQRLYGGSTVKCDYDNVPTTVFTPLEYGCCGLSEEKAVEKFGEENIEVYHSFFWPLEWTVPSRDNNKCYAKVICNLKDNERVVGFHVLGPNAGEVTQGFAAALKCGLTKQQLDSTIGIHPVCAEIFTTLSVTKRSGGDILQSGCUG
Chain of Beta-2 adrenergic receptor (Homo sapiens) (P07550 whole entry, looked up): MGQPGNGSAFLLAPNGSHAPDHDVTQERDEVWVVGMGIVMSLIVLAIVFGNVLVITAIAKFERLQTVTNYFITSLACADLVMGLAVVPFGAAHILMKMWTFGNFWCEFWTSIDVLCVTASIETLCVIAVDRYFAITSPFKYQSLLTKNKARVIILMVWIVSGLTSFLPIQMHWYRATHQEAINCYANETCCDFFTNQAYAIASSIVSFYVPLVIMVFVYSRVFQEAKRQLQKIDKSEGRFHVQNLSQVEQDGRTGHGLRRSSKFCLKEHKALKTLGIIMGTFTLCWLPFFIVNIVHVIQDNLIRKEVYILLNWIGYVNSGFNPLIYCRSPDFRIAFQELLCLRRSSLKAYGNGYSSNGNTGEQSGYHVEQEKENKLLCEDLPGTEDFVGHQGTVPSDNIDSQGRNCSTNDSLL
Chain of ATP-dependent 6-phosphofructokinase (Trypanosoma brucei brucei) (O15648 whole entry, looked up): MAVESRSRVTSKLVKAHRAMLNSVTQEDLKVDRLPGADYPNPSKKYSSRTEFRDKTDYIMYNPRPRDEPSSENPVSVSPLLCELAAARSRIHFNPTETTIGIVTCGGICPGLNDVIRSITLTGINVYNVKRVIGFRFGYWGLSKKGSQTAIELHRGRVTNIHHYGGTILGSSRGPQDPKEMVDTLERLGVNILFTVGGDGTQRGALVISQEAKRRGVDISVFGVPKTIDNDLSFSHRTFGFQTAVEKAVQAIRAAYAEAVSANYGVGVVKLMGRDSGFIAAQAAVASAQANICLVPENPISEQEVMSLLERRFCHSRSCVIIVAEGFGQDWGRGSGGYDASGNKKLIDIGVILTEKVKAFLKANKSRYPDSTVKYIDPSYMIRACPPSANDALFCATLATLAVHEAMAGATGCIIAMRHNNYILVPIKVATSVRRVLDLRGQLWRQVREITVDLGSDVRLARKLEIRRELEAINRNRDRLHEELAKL
Chain of ATP-dependent DNA helicase Q1 (Homo sapiens) (P46063 whole entry, looked up): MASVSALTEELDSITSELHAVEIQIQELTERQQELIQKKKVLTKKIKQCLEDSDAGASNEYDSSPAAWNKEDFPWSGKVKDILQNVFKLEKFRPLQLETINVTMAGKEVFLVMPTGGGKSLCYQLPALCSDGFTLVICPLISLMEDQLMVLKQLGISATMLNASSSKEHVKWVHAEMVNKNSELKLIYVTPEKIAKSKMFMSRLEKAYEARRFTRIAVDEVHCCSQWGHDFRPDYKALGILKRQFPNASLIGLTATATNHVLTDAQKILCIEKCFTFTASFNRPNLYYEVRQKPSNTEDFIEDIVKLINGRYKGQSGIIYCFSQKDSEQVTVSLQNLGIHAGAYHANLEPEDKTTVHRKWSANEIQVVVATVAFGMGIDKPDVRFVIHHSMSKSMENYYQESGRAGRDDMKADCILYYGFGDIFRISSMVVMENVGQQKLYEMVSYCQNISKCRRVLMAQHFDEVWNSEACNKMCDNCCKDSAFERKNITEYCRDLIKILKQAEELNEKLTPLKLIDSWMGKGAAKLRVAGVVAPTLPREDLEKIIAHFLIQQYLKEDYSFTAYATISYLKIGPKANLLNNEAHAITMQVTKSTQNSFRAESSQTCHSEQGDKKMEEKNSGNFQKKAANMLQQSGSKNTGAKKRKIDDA
Chain of Tumor susceptibility gene 101 protein (Homo sapiens) (Q99816 whole entry, looked up, the tested form may be a part): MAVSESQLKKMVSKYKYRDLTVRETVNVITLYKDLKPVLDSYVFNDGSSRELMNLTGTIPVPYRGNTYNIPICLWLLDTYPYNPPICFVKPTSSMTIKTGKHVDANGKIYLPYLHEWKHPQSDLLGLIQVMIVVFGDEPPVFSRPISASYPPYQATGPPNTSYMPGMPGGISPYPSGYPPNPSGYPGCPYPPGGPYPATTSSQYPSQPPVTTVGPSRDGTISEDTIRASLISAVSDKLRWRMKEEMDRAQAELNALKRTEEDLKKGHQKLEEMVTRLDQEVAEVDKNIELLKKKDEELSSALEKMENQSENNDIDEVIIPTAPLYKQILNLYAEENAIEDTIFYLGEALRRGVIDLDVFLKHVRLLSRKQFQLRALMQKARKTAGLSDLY
Chain of DNA polymerase III PolC-type (Bacillus subtilis (strain 168)) (P13267 whole entry, looked up): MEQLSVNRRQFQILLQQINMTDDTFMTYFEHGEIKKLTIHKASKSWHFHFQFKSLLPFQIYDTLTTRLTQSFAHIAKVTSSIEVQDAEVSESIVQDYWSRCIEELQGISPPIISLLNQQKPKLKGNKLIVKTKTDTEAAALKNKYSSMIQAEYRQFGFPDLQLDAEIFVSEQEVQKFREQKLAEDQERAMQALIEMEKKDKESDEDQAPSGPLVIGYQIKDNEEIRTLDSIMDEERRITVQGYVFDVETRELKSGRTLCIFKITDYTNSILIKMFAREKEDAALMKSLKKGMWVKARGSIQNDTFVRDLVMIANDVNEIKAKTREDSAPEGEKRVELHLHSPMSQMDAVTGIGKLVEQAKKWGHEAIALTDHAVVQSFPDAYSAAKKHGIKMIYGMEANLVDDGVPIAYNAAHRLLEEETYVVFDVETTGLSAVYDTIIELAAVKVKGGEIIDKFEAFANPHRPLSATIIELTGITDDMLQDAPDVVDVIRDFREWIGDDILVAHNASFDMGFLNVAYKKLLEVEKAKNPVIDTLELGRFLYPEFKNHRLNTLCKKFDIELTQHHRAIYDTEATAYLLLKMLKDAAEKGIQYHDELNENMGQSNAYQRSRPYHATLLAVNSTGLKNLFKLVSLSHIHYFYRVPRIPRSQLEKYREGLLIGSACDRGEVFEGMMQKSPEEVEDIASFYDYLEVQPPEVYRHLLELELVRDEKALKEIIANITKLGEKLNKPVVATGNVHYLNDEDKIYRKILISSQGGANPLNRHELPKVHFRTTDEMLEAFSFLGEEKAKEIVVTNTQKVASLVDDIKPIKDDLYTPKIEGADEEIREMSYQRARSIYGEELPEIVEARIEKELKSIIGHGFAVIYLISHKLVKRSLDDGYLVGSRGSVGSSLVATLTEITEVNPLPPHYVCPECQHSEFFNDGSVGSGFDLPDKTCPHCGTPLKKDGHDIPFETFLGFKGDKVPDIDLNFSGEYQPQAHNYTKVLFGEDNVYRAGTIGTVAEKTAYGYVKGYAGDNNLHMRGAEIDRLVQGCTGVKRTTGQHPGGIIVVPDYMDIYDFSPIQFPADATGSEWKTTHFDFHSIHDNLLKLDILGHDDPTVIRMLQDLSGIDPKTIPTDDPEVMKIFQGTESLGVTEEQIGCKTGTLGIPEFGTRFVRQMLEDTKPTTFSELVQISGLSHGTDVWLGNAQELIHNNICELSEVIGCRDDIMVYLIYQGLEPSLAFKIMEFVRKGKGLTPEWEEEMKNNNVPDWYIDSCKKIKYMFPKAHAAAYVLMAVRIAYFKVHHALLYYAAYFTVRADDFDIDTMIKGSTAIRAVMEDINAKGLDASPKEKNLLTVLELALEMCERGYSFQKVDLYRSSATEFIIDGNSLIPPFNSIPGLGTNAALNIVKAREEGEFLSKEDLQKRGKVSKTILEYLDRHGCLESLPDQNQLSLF
Chain of Flap endonuclease 1 (Homo sapiens) (P39748 whole entry, looked up): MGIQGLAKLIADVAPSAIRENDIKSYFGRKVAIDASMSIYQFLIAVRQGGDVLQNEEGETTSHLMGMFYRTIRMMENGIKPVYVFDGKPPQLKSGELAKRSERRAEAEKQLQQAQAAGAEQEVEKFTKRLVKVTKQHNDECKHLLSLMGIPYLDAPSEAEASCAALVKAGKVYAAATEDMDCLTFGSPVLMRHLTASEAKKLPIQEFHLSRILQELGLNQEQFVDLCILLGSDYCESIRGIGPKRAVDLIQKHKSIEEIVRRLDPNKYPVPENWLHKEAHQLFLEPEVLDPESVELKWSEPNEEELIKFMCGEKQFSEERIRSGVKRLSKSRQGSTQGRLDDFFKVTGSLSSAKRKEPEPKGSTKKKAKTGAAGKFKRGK
Chain of DNA repair nuclease/redox regulator APEX1 (Homo sapiens) (P27695 whole entry, looked up): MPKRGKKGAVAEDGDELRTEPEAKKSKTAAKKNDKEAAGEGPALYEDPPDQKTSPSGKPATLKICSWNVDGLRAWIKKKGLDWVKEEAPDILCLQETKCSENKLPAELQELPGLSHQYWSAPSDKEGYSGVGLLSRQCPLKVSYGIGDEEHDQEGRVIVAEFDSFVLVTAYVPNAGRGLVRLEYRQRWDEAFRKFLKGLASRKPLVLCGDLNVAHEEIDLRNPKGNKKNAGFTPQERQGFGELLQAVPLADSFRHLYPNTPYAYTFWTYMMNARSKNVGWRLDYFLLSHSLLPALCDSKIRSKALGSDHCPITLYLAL
Chain of Ferritin light chain (Equus caballus) (P02791 2-175 limits assumed): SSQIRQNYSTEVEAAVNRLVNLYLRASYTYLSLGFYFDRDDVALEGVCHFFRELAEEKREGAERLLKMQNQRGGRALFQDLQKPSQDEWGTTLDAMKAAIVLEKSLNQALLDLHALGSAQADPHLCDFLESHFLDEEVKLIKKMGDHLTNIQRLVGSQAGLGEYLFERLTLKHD

CN(C)Cc1ccccc1
inactive: [1]

O=C(O)CC(O)(CC(=O)O)C(=O)O
inactive: [1]

C=Cc1ccccc1
inactive: [1]

CCCCCCCCCC(=O)O
inactive: [1]

COC(C)=O
inactive: [1]

CN[C@H]1CC[C@@H](c2ccc(Cl)c(Cl)c2)c2ccccc21
inactive: [2] | [3] | [4] | [5] | [6] | [7] | [8] | [9] | [10] | [11] | [12] | [13]

NCCCC(=O)O
inactive: [2] | [3] | [14] | [15] | [4] | [16] | [17] | [18] | [19] | [20] | [6] | [7] | [8] | [9] | [10] | [11] | [12] | [13]

— PubChem BioAssay (NCATS)
